For 16 compounds, AC50 and outcome results are on record in PubChem BioAssay (EPA / NIEHS).

As usually defined, the AC50 is the concentration giving half of the maximal activity seen.

A short description of assay [1]: ATG_CRE_CIS: Attagene CIS-FACTORIAL HepG2 Assay for human cAMP Responsive Element (CRE) binding protein 3 (AID 2282926). As to conditions: HepG2 CRE cis-reporter, Attagene multiplexed mRNA; actives raise or lower the signal. The method in brief:
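Induced reporter mRNA from a CRE cis element, measured in HepG2 among many multiplexed units at 24 h. Detection used RT-PCR plus capillary electrophoresis of fluorescent fragments; DMSO served as negative control.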

Assay [2] addresses CCAAT/enhancer-binding protein beta (Homo sapiens) (UniProt P17676). Description: ATG_C_EBP_CIS: Attagene CIS-FACTORIAL HepG2 Assay for human CCAAT/Enhancer Binding Protein (C/EBP) beta (AID 2282927). As to conditions: HepG2 Attagene cis-factorial transcription factor reporter; actives raise or lower the signal. Summed up:
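Endogenous transcription factor activity in human liver HepG2 cells is inferred from induction of a CEBPB-linked reporter mRNA. Exposure lasts 24 h; activity is fitted in both directions relative to DMSO.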

Assay [3] in a line: ATG_CMV_CIS: Attagene CIS-FACTORIAL HepG2 Assay for human CMV (Internal Marker) (AID 2282928).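 Further: endpoint acts as a background internal control marker rather than a target.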 Conditions: HepG2 CMV promoter reporter, transcription factor profiling; actives raise or lower the signal. The method in brief:
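Readout: fluorescent reporter cDNA fragments separated by capillary electrophoresis after RT-PCR and HpaI cut. Cells: HepG2 carrying transfected cis-promoter reporter constructs, dosed 24 h. Endpoint serves as background internal-marker control, fit bidirectionally versus DMSO.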

Assay [4] in a line: ATG_DR4_LXR_CIS: Attagene CIS-FACTORIAL HepG2 Assay for human Liver X Receptor (LXR), DR4 submotif (AID 2282929). As to conditions: HepG2 Attagene DR4 cis-reporter, mRNA transcription; actives raise or lower the signal. Summed up:
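After transient transfection with multiplexed cis-promoter reporter units, HepG2 cells received test chemicals for 24 h. Reporter mRNA induction, detected by fluorescence after RT-PCR and capillary electrophoresis, was scored relative to DMSO.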

The target in assay [5] is Aryl hydrocarbon receptor (Homo sapiens) (UniProt P35869). In words: ATG_Ahr_CIS: Attagene CIS-FACTORIAL HepG2 Assay for human Aryl Hydrocarbon Receptor (Ahr) (AID 2282930). As to conditions: HepG2 AhR cis-factorial reporter transcription; actives raise or lower the signal. The method in brief:
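Transient MRTU transfection of HepG2 → 24 h compound exposure → total RNA, oligo(dT) RT → PCR, 6-FAM extension, HpaI cut → CE fluorescence. DMSO = baseline; bidirectional curve fit.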

A short description of assay [6]: ATG_AP_1_CIS: Attagene CIS-FACTORIAL HepG2 Assay for human Activator Protein 1 (AP-1) (AID 2282931). Conditions: HepG2 Attagene cis-factorial AP-1 reporter mRNA; actives raise or lower the signal. The method in brief: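 After 24 h incubation with test chemical, RNA from transfected HepG2 cells was reverse-transcribed, amplified, fluorescently labelled and digested before capillary electrophoresis. Reporters were driven by cis-regulatory promoters; activity fitted bidirectionally versus DMSO.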

The nature of assay [7]: ATG_AP_2_CIS: Attagene CIS-FACTORIAL HepG2 Assay for human Activator Protein 2 (AP-2) (AID 2282932). As to conditions: HepG2 AP-2 cis-reporter, Attagene transcription factor profiling; actives raise or lower the signal. The method in brief:
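Endogenous transcription factor activity is reported through transfected multiplex reporter constructs in HepG2, after 24 h of compound exposure. Transcripts were quantified by RT-PCR and capillary electrophoresis of fluorescent fragments. Bidirectional fit against DMSO.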

Assay [8] can be described thus: APR_HepG2_NuclearSize_72hr: Apredica 72-hour HepG2 Assay for Nuclear Size (AID 2282925). As to conditions: high-content imaging, actives raise or lower the signal. The method in brief:
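Nuclear size was read by high-content imaging of Hoechst 33342 stain after formaldehyde fixation. Compounds ran 72 h on HepG2 at 0.39 to 200 uM, with final DMSO 0.5% v/v. Curves fitted both directions relative to DMSO control.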

Assay [9] in a line: ATG_BRE_CIS: Attagene CIS-FACTORIAL HepG2 Assay for human Bone Morphogenetic Protein (BMP) Response Element (BRE) (AID 2282933). As to conditions: HepG2 BMP response element reporter, Attagene transcription factor profiling; actives raise or lower the signal. The method in brief:
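Endogenous transcription factor activity read in transiently transfected HepG2 cells after 24 h chemical exposure. Bidirectional curve fitting against DMSO; readout is reporter transcript level by RT-PCR with capillary electrophoresis of labelled products.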

In assay [10] the target is Retinoic acid receptor alpha (Homo sapiens) (UniProt P10276). Description: ATG_DR5_RAR_CIS: Attagene CIS-FACTORIAL HepG2 Assay for human Retinoic Acid Receptor Alpha (RARE), DR5 submotif (AID 2282934).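 On AC50: reporter responds to endogenous RAR alpha beta and gamma in HepG2 not RARA alone.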 As to conditions: HepG2 Attagene cis-factorial RARE DR5 reporter, mRNA; actives raise or lower the signal. The method in brief: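 Transient MRTU transfection of HepG2; 24 h compound treatment; TriZol RNA, oligo(dT) RT, PCR, FAM labelling, capillary electrophoresis. Bidirectional fit vs DMSO. Endogenous TF activity at DR5 RARE.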
Retinoic acid receptor alpha (Homo sapiens), sequence (P10276 whole entry, looked up): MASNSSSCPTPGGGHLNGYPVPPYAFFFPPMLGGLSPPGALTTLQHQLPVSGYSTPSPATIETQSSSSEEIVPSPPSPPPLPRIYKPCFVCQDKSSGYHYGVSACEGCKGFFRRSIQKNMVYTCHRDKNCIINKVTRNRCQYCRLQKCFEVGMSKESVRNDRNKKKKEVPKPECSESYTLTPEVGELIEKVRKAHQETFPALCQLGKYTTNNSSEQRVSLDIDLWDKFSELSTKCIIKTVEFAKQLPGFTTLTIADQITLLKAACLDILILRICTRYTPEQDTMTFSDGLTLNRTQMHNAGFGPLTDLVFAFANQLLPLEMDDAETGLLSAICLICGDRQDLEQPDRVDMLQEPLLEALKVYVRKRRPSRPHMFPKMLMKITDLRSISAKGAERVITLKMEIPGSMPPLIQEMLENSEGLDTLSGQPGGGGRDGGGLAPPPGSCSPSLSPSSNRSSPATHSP

Several values for one entry are separate records, joined by “and”; a condition that tells them apart may be missing. Identical values can stand only once. Some structures have more than one record in an assay (separate samples or runs), and their calls can disagree. Activity calls are given as the source filed them. How the source made its calls: active means hit-call score of the fitted dose curve at least 0.9, where 1 is the maximum; inactive means score below 0.9.

Aryl hydrocarbon receptor (Homo sapiens), sequence (P35869 whole entry, looked up): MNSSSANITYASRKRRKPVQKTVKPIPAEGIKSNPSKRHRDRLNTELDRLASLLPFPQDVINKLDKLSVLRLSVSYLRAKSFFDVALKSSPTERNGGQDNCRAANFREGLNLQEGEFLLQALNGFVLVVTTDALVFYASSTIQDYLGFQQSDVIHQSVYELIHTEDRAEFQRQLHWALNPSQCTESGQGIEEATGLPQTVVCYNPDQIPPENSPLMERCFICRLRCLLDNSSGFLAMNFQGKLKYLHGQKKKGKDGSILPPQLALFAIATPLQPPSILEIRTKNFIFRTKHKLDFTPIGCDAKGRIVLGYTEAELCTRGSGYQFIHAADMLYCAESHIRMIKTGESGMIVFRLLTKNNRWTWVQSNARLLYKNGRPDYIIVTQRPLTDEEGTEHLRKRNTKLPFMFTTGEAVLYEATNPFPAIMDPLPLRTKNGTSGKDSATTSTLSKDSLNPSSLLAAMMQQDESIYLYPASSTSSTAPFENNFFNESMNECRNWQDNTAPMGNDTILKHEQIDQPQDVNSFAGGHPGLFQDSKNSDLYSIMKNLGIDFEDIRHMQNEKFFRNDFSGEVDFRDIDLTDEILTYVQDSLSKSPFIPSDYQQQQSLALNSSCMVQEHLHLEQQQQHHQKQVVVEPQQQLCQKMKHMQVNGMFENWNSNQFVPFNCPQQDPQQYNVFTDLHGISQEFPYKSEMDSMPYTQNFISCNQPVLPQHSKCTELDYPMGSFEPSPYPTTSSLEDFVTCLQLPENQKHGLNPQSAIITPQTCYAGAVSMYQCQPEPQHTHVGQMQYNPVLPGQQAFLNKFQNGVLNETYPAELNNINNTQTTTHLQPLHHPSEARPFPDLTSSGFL
CCAAT/enhancer-binding protein beta (Homo sapiens), sequence (P17676 whole entry, looked up): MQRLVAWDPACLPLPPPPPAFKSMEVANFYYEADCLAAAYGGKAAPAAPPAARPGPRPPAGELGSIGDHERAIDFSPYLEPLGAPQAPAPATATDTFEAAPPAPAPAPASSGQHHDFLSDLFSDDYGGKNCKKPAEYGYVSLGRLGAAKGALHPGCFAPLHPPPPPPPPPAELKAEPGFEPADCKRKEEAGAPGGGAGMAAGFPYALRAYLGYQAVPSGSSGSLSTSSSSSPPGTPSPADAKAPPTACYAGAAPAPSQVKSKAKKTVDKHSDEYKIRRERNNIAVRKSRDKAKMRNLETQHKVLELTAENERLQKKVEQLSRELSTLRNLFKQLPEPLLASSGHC

Consider `OCCC(F)(F)C(F)(F)C(F)(F)C(F)(F)C(F)(F)C(F)(F)C(F)(F)C(F)(F)F`, for which the AC50 in [1] was 26.3 µM (active) and 124 µM (active); in assay [4], 40.1 µM (active); in assay [6] it was 39.1 µM (active). Also, the outcome in [2], in [3], in assay [4], in [5], in assay [6] and in assay [7] was inactive.

For the compound `C=C(C)C(=O)OCCC(F)(F)C(F)(F)C(F)(F)C(F)(F)C(F)(F)C(F)(F)F`, the call in assay [8], in assay [1], in assay [2], in assay [3], in assay [4] and in assay [5] was inactive. Moreover, the result in [6] and in [7] was inactive. For the same compound, the AC50 in assay [5] was 54.4 µM (active).

`COCC(C)OCC(C)O` (stereo unspecified): the compound was classed as inactive in assay [1], in [2], in assay [3], in [4], in assay [5] and in [6]. The compound was classed as inactive in assay [7], in assay [9] and in assay [10].

With `Cc1oc(-c2ccccc2)nc1CCOc1ccc(C[C@H](Nc2ccccc2C(=O)c2ccccc2)C(=O)O)cc1`, the result in assay [8], in assay [1], in [2], in assay [3], in [4] and in assay [5] was inactive. Besides, the call in assay [6], in assay [7] and in assay [10] was inactive.

In the case of `O=C1OC2(c3ccccc31)c1cc(Br)c(O)c(Br)c1Oc1c2cc(Br)c(O)c1Br`, the compound was called inactive in assay [1], in [2], in assay [3], in [4], in [5] and in [6]. Moreover, the compound was classed as inactive in assay [7], in assay [9] and in [10]. In addition, in assay [3], the AC50 is 93 µM (active).

As to `COC(=O)CCCCC(=O)OC`, the call in assay [8], in [1], in assay [2], in assay [3], in assay [4] and in [5] was inactive. Besides, the call in assay [6], in assay [7], in assay [9] and in assay [10] was inactive.

In the case of `CC#C[C@]1(O)CC[C@H]2[C@@H]3CCC4=CC(=O)CCC4=C3[C@@H](c3ccc(N(C)C)cc3)C[C@@]21C`, the call in assay [8], in assay [2], in [3], in assay [5], in [6] and in [7] was inactive. In addition, the compound was classed as inactive in assay [10]. Also, the AC50 in assay [3] is 56.9 µM (active); in assay [4] it was 10.4 µM (active) [middle of 4 runs]; in assay [5], 6.86 µM (active) and 5.91 µM (active); in assay [6] it was 27.6 µM (active) and 66.9 µM (active) and 63.5 µM (active); in [7] it was 25.7 µM (active); in [10], 7.96 µM (active).

In the case of `CCOC(=O)CC(O)(CC(=O)OCC)C(=O)OCC`, the call in assay [8], in [1], in [2], in assay [3], in assay [4] and in [5] was inactive. Also, the result in [6], in assay [7] and in [10] was inactive.

In the case of `O=c1c(-c2ccc(O)cc2)coc2cc(O)ccc12`, the outcome in [1], in [2], in assay [4], in assay [5], in assay [6] and in [7] was inactive. In addition, the result in [10] was inactive. Further, the AC50 in assay [2] was 100 µM (active) and 75.6 µM (active); in assay [5], 69.7 µM (active).

Consider `CCCCCCC(=O)O`, for which the outcome in assay [8], in assay [2], in [3], in assay [4], in assay [5] and in [6] was inactive. Further, the call in assay [7], in assay [9] and in [10] was inactive.

For `ClC1=C(Cl)C(Cl)(Cl)C(Cl)=C1Cl`, the call in assay [8], in [2], in [3], in [4], in assay [5] and in [6] was inactive. Also, the compound was classed as inactive in assay [7] and in assay [10]. For the same compound, the AC50 was 16.9 µM (active) in assay [2]; 11.1 µM (active) in assay [3]; 6.59 µM (active) in assay [4]; 8.81 µM (active) in assay [5]; 21.4 µM (active) in assay [10].

On to `CN(C)C=O`, for which the compound was called inactive in [8], in assay [1], in [2], in assay [3], in [4] and in [5]. For the same compound, the compound was classed as inactive in assay [6], in assay [7], in assay [9] and in [10].

`CC(C)(C)c1ccc(O)c(C(C)(C)C)c1`: the compound was called inactive in assay [1], in assay [2], in assay [3], in assay [4], in assay [5] and in assay [7]. For the same compound, the call in assay [9] and in [10] was inactive. For the same compound, the AC50 in [6] was 15.9 µM (active).

In the case of `CCC(=C(c1ccc(O)cc1)c1ccc(OCCN(C)C)cc1)c1ccccc1`, the call in assay [8], in assay [2], in [3], in assay [4], in assay [5] and in assay [6] was inactive. In addition, the outcome in assay [7], in assay [9] and in assay [10] was inactive. The AC50 is 5.22 µM (active) and 7.1 µM (active) in [3]; 9.72 µM (active) and 2.37 µM (active) in assay [4]; 10.5 µM (active) in assay [9]; 11.1 µM (active) in assay [10].

With `COCC(C)O` (stereo unspecified), the compound was classed as inactive in [8], in assay [1], in assay [2], in assay [3], in assay [4] and in assay [5]. In addition, the call in assay [6], in assay [7] and in assay [9] was inactive.

Consider `O=C(O)Cc1cc(I)c(Oc2cc(I)c(O)c(I)c2)c(I)c1`, for which the compound was classed as inactive in assay [8], in assay [4], in assay [5] and in [7]. Moreover, the AC50 was 29.1 µM (active) and 17.8 µM (active) in [2]; 22.4 µM (active) and 16.7 µM (active) in assay [3]; 14.9 µM (active) in [4]; 89.3 µM (active) in assay [5]; 16.5 µM (active) and 122 µM (active) in assay [6]; 121 µM (active) in assay [7]. Moreover, the AC50 in assay [10] was 41.1 µM (active) and 32.5 µM (active).
